We go through five molecules from PubChem BioAssay.

Calls of active or inactive are those of the source.

The nature of experiment [1]: small molecules captured by biotinylated probe aFSTL3 – biochemical, small-molecule microarray, fluorescence 635/667, stem cell growth factor project, primary screen (AID 1064).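 Note: measures binding of the biotinylated anti-FSTL3 antibody to printed compounds.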 Particulars: higher = more signal.
A short description of experiment [2]: binders from COS7 lysate, DM2A8 probe, primary screen, torsin A project, cell lysate, small-molecule microarray, fluorescence 635/667 (AID 1065). Particulars: higher = more signal, COS7 lysate expressing mutant human TOR1A.
Experiment [3] is described as follows: small molecules captured by biotinylated probe aFGF2 – biochemical, small-molecule microarray, fluorescence 635/667, stem cell growth factor project, primary screen (AID 1067).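 Note: measures binding of biotinylated aFGF2 protein to printed compounds on slides; z-score merges feature fluorescence and signal-to-noise across triplicate slides.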 Particulars: higher = more signal.
Experiment [4] is described as follows: small molecules captured by biotinylated probe aFGF10 – biochemical, small-molecule microarray, fluorescence 635/667, stem cell growth factor project, primary screen (AID 1071).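 Note: score merges 667 nm spot intensity and signal to noise from triplicate slides.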 Particulars: higher = more signal.
Experiment [5] has as its target Neurogenic locus notch homolog protein 2 (Homo sapiens) (UniProt Q04721). Kind of experiment: small molecules binding Notch2 protein – biochemical, small-molecule microarray, 635 nm fluorescence, stem cell growth factors, primary screen (AID 1073). Particulars: higher = more signal.
Experiment [6] addresses Pro-neuregulin-1, membrane-bound isoform (Homo sapiens) (UniProt Q02297). Briefly: small molecules binding neuregulin-1 protein – biochemical, small-molecule microarray, fluorescence 635/667, psychiatric disease protein project, primary screen (AID 1075).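 Note: score combines 667 nm spot fluorescence with signal to noise.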 Particulars: NRG1 binding, 635 nm fluorescence, higher = more signal.
For experiment [7], the system named is Neuregulin-1 EGF-like domain. Kind of experiment: small molecules binding NRG1 EGF domain – biochemical, small-molecule microarray, 635 nm fluorescence, primary screen (AID 1081).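 Note: binding of the protein to compounds printed on small-molecule microarray slides.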 Particulars: higher = more signal.
The nature of experiment [8]: FRG1 expression reporter modulators in myotubes – cell-based, C2C12 myotubes, firefly/Renilla luciferase, luminescence, FRG1 inhibition for FSHD, primary screen (AID 1084). Particulars: FRG1 promoter luciferase, higher = more signal, called active from +8 up or from −8 down.
Experiment [9] can be described thus: small molecules captured by biotinylated probe aFST – biochemical, small-molecule microarray, fluorescence 635/667, stem cell growth factor project, primary screen (AID 1086).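 Note: score merges 667 nm fluorescence with signal-to-noise of each printed compound spot.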 Particulars: higher = more signal.
Experiment [10] can be described thus: binders of probe aHhip on microarray, primary screen, stem cell growth factor project, biochemical, small-molecule microarray, fluorescence 635/667 (AID 1087).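 Note: score merges spot fluorescence at 667nm with spot signal to noise ratio.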 Particulars: higher = more signal.
Experiment [11] concerns PRMT1 (protein arginine N-methyltransferase 1). Kind of experiment: small molecules binding arginine methyltransferase PRMT1 – biochemical, small-molecule microarray, 635 nm fluorescence, primary screen (AID 1088).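 Note: binding of Prmt1 protein to compounds spotted on small-molecule microarray slides.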 Particulars: higher = more signal.
The nature of experiment [12]: growth effects on S. cerevisiae YJM789 – YJM789 clinical isolate, OD600, 24 h, basal, primary screen (AID 1089).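 Note: growth of clinical yeast isolate S. cerevisiae YJM 789 seeded 1000 cells per well; test concentration not given here.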 Particulars: higher = more signal, called active from +8 up or from −8 down.
Experiment [13] is described as follows: S. pombe growth modifiers, basal conditions – strain 972, OD600, 24 h, no modulator, primary screen (AID 1090).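 Note: basal condition with compound alone and no growth modifier present; test concentration not given here.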 Particulars: S. pombe 972 growth, higher = more signal, called active from +8 up or from −8 down.
A short description of experiment [14]: budding yeast growth modifiers under rapamycin – strain BY4716, OD600, 96 h, primary screen (AID 1091). Note: test concentration not given here. Particulars: S. cerevisiae BY4716 + rapamycin, higher = more signal, called active from +8 up or from −8 down.
The target of experiment [15] is Torsin-1A-interacting protein 2 (Homo sapiens) (UniProt Q8NFQ8). Kind of experiment: small molecules binding lysate-expressed LULL1 – cell lysate, human LULL1 lysate, 635/667 nm fluorescence, primary screen (AID 1092).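 Note: probe is lysate of COS7 cells overexpressing human LULL1; score merges per-feature 667 nm fluorescence with signal-to-noise.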 Particulars: small-molecule microarray, hLULL1 lysate binding, 635 nm fluorescence; higher = more signal.
Experiment [16] can be described thus: optical density change of DRC41 E. coli – strain DRC41, OD650, 24 h, E. coli filamentation project, primary screen (AID 1093).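 Note: MC1000 strain lacking acrAB efflux and sulA so SOS filamentation is blocked; test concentration not given here.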 Particulars: E. coli DRC41 growth, higher = more signal, called active from +8 up or from −8 down.
The nature of experiment [17]: probe aLefty2 binding to arrayed compounds – biochemical, biotinylated probe, 635/667 nm fluorescence, primary screen (AID 1094).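 Note: score merges spot fluorescence near 667 nm with spot signal-to-noise ratio.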 Particulars: small-molecule microarray, higher = more signal.
The test system of experiment [18] is Noggin (protein binding on small-molecule microarray). Kind of experiment: small molecules binding Noggin protein – biochemical, 635/667 nm fluorescence, primary screen (AID 1095).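 Note: score merges 667 nm feature fluorescence with signal to noise over triplicate slides.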 Particulars: 635 nm fluorescence, higher = more signal.
In experiment [19] the target is Neurogenic locus notch homolog protein 3 (Homo sapiens) (UniProt Q9UM47). Briefly: small molecules binding NOTCH3 protein – biochemical, 635/667 nm fluorescence, primary screen (AID 1096). Particulars: small-molecule microarray, 635 nm fluorescence, higher = more signal.
A short description of experiment [20]: probe aEGFR binding to arrayed compounds – biochemical, biotinylated probe, 635/667 nm fluorescence, primary screen (AID 1097).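 Note: probe is a biotinylated anti-EGFR antibody binding compounds printed on slides; score combines fluorescence near 667 nm and signal to noise of each spot.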 Particulars: small-molecule microarray, higher = more signal.

Sequence of Torsin-1A-interacting protein 2 (Homo sapiens) (Q8NFQ8 whole entry, looked up): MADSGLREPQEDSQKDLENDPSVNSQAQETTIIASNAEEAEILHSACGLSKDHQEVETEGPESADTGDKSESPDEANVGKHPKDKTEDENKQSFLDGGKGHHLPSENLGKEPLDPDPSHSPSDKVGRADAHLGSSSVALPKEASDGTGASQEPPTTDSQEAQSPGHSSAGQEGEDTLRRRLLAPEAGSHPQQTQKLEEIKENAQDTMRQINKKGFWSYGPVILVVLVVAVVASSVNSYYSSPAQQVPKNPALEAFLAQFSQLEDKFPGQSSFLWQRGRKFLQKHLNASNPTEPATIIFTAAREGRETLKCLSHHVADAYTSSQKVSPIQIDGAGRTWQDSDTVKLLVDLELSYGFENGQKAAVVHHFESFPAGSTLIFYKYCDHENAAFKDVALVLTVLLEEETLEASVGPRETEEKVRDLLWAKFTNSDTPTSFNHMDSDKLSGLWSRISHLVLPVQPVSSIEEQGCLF
Sequence of Neurogenic locus notch homolog protein 3 (Homo sapiens) (Q9UM47 whole entry, looked up): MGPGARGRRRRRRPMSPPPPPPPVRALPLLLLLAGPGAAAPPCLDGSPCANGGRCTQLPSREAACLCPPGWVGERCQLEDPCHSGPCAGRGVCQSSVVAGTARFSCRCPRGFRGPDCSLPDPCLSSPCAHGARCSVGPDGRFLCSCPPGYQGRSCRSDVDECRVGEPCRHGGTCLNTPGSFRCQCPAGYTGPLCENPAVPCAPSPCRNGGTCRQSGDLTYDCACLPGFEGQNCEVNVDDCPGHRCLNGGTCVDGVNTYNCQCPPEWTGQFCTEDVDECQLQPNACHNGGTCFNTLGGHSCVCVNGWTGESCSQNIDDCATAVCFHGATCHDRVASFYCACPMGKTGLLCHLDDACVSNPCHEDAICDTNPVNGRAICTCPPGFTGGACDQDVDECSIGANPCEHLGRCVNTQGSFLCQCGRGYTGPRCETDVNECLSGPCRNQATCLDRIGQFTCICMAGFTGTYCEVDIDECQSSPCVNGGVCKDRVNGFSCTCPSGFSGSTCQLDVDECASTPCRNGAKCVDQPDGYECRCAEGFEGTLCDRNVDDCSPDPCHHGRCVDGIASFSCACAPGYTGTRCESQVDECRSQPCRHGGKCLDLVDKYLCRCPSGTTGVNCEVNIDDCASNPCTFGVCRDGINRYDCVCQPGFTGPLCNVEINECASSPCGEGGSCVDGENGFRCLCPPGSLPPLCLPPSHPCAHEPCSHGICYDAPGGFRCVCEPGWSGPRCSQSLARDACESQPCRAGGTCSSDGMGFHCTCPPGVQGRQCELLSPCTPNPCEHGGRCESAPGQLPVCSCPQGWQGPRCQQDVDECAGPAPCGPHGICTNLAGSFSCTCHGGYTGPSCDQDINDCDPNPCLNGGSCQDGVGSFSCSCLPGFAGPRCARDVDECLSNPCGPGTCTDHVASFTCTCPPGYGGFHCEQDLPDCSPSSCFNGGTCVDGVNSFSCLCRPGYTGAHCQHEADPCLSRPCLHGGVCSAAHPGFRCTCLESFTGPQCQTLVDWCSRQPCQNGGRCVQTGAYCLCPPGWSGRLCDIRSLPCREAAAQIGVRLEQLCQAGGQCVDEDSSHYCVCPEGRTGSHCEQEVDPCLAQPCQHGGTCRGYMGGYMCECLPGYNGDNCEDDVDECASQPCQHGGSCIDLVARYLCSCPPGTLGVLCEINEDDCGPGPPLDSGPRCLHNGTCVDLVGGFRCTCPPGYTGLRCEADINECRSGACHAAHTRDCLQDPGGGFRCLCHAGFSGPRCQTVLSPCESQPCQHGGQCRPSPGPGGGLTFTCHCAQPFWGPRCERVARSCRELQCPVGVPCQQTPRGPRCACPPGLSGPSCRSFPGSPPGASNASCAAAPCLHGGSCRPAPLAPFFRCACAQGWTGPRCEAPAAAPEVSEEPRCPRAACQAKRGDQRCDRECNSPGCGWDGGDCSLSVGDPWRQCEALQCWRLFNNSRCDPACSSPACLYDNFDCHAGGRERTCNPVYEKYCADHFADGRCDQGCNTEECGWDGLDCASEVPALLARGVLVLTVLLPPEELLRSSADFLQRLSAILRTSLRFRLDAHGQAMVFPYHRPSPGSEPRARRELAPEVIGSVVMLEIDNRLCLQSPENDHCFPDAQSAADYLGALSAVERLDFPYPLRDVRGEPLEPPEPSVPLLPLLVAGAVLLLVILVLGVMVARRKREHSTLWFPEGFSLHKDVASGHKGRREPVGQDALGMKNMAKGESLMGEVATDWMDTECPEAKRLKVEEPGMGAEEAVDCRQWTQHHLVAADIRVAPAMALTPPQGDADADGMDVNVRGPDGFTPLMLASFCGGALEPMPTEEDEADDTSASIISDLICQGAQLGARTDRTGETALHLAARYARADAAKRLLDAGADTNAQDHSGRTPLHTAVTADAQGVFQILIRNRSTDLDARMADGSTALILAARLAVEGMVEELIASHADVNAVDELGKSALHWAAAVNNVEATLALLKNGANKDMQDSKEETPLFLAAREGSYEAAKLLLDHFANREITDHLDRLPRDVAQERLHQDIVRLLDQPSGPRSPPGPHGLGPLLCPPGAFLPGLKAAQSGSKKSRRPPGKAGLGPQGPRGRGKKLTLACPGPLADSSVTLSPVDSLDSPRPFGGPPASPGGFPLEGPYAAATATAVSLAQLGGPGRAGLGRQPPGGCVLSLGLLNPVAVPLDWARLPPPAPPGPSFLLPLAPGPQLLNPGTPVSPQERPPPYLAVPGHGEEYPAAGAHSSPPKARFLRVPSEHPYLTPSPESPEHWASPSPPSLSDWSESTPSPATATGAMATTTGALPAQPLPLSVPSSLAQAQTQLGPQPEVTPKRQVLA
Sequence of Pro-neuregulin-1, membrane-bound isoform (Homo sapiens) (Q02297 whole entry, looked up, the tested form may be a part, canonical isoform): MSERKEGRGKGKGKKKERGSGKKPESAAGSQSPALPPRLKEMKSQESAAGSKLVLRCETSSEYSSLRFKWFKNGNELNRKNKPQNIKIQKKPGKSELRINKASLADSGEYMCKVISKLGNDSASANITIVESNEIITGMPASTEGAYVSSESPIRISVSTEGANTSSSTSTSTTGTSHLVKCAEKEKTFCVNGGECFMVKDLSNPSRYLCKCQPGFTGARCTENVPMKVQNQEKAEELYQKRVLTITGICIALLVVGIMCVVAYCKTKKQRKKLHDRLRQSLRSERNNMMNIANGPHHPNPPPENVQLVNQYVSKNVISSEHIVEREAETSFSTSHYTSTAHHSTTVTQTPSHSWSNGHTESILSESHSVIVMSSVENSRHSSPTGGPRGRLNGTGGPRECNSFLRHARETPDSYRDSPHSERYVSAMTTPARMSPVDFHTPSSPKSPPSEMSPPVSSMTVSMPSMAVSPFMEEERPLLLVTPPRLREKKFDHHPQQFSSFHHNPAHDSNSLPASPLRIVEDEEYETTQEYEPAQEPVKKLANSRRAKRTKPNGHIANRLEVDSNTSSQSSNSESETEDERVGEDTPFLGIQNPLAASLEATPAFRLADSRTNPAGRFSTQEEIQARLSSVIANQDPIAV

For the molecule `COCCOC(=O)N1C(=O)[C@@]2(c3cc(C#CCCO)ccc31)[C@H](C(=O)N1CCCCCCC1)[C@H]1C(=O)O[C@H](c3ccccc3)[C@H](c3ccccc3)N1[C@@H]2c1ccc(OCCO)cc1`, the composite z-score turned out to be 3.17 in [1]; 0.912 in [2]; 0.68 in experiment [3]; 0.395 in [4]; 1.25 in experiment [5]; 1.01 in experiment [6]. The composite z-score in experiment [7] was found to be 1.18; in experiment [9], 2.87; in [10] it was 0.0111; in experiment [11], 1.51; in experiment [15], 3.52; in [17], 1.53. Moreover, the composite z-score in experiment [18] is 1.55; in [19], 0.93; in [20], 1.04. In addition, the z-score is -1.07 (inactive) in experiment [8]; 1.33 (inactive) in experiment [12]; 1.3 (inactive) in [13]; 2.08 (inactive) in experiment [14]; 0.584 (inactive) in experiment [16].
Regarding `O=C1C[C@@](C(=O)NCCN2CCOCC2)(c2ccc([N+](=O)[O-])cc2)[C@@H](c2ccc(CO)cc2I)N1CC12CC3CC(CC(C3)C1)C2`, the composite z-score in [1] is -0.168; in experiment [2], 0.47; in experiment [3], 0.0232; in experiment [4], 0.569; in experiment [5], 0.926; in experiment [6], 1.64. In addition, the composite z-score was 1.37 in experiment [7]; 0.45 in experiment [9]; 0.192 in [10]; 1.54 in experiment [11]; 3.2 in [15]; -0.112 in [17]. For the same molecule, the composite z-score in experiment [18] is 1.2; in experiment [19], 1.08; in [20] it was -0.0381. Further, the z-score in experiment [8] was -2.84 (inactive); in experiment [12], -24.9 (active); in experiment [13], -5.93 (inactive); in [14] it was 0.0788 (inactive); in experiment [16] it was -0.981 (inactive).
Consider `Cc1ccccc1C(O)C1C=CC2C(=O)N(c3ccccc3)C(=O)C2N1Nc1ccc(C(C)C)cc1` (stereo not given), for which the composite z-score in experiment [1] was -0.0476; in experiment [2], -0.0455; in experiment [3], 0.0536; in experiment [4], 0.82; in [5], 1.5; in [6], 1.27. Further, the composite z-score in experiment [7] is 0.592; in [9], 1.41; in [10], 0.142; in [11], 1.13; in [15] it was 2.3; in experiment [17], -0.0675. The composite z-score is -0.0693 in experiment [18], 1.07 in experiment [19] and 0.0461 in [20]. In addition, the z-score in experiment [8] was -0.729 (inactive); in [12], 1.38 (inactive); in experiment [13], 0.0135 (inactive); in experiment [14] it was 0.798 (inactive); in experiment [16], -1.89 (inactive).
`O=C1NC(=O)C2C1C=CC(C(O)c1cccs1)N2Nc1ccc(Cl)cc1Cl` (stereo not given): the composite z-score in experiment [1] is 0.709; in [2], -0.232; in [3] it was -0.0647; in [4] it was 0.0409; in [5], -0.0246; in experiment [6], 1.25. In addition, the composite z-score is 1.14 in experiment [7]; 0.0983 in [9]; -0.191 in [10]; 0.407 in experiment [11]; 2.37 in experiment [15]; -0.0333 in [17]. Moreover, the composite z-score is -0.394 in experiment [18], -0.23 in [19] and -0.0476 in experiment [20]. Moreover, the z-score in experiment [8] was 0.224 (inactive); in experiment [12], 1.01 (inactive); in experiment [13], 0.186 (inactive); in [14], 1.74 (inactive); in [16], -0.0056 (inactive).
With `O=C(c1ccccc1)N1C(=O)[C@]2(COC(c3ccc(OCCCO)cc3)=N2)Cc2ccccc21`, the composite z-score in [1] was determined as 0.303; in experiment [2] it was 0.863; in [3], 0.11; in experiment [4] it was 0.879; in experiment [5], 0.839; in [6] it was 1.72. Besides, the composite z-score is 1.34 in experiment [7]; 0.647 in experiment [9]; -0.266 in [10]; 1.53 in experiment [11]; 3.17 in experiment [15]; 0.133 in [17]. Besides, the composite z-score in experiment [18] is 0.722; in experiment [19] it was 1.15; in experiment [20], -0.0989. Besides, the z-score in experiment [8] was 1.23 (inactive); in experiment [12], -1.84 (inactive); in experiment [13] it was 0.901 (inactive); in [14], 4.51 (inactive); in experiment [16] it was -0.178 (inactive).
